These results are taken from PubChem BioAssay AID488969 (Vanderbilt High Throughput Screening Facility, 2010).

In all, about 110,000 compounds were measured (“z-score”: median about -0.1, highest 2% from about 2 on). The sample as a whole holds a higher share of the highest values than the screen did. Activity calls are given as the source filed them.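 The calls were made as follows: active = z-score in the third read window above 3 or below -3; inactive = the rest.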

The target in the experiment is Metabotropic glutamate receptor 8 (Rattus norvegicus) (UniProt P70579). As to the kind of experiment: rat mGluR8 modulators via GIRK flux, primary screen, cell-based, thallium flux, HTS (AID 488969). Particulars: HEK293 rat mGluR8, GIRK (G protein-gated inwardly rectifying potassium channel) thallium flux, FluoZin2; at 10 µM; stronger effect = higher value; submaximal glutamate (EC20) added with thallium.
Chain of Metabotropic glutamate receptor 8 (Rattus norvegicus) (P70579 whole entry, looked up): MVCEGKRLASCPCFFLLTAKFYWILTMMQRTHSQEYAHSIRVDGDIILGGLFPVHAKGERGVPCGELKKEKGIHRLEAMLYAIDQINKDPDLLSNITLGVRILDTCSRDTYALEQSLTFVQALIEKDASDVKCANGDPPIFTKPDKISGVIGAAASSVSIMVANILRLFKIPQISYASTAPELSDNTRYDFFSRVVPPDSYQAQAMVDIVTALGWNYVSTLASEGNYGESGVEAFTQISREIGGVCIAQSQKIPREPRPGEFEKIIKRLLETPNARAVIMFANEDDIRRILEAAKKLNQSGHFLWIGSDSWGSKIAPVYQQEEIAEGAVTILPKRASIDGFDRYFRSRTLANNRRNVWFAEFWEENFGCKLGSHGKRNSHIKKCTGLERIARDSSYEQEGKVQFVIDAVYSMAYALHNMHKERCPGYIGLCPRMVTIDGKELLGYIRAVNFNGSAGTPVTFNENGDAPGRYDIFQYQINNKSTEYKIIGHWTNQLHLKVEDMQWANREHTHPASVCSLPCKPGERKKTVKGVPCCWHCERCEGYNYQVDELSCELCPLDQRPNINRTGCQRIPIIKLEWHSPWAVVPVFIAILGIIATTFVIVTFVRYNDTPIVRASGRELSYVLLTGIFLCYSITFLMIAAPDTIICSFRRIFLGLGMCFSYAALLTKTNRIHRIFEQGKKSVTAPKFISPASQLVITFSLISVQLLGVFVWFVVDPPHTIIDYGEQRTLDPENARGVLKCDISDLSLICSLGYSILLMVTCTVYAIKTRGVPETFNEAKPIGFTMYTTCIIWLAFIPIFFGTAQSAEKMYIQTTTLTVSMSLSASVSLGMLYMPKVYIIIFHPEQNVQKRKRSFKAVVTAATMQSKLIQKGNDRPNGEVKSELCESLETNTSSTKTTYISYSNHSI
In the case of `c1ccc(COc2ccc(Nc3ncnc4nc[nH]c34)cc2)cc1`, the z-score was 0.0418.
Then `COc1cc2[nH]c(=S)n(Cc3ccco3)c(=O)c2cc1OC`, with -0.209; and `Cc1ccc(-n2c(N)c(C(=O)N3CCN(C)CC3)sc2=S)cc1`, with 0.948.
Compound `CCOC(=O)C1=C(C)NC(=O)NC1c1cccnc1` (centres undefined) displayed a z-score of 0.62.
Then `CCOC(=O)N/N=C(C)/C=C/c1ccco1`, with 0.31; and `COC(=O)CSc1nc2nc(C)cc(C)n2n1`, with -0.251; and `CCOC(=O)c1cc(C#N)c(Oc2ccc(F)cc2)nc1-c1ccccc1`, with -0.0477.
Compound `CC(OC(=O)CCc1nc2ccccc2c(=O)[nH]1)C(=O)NC1CCCC1` (centres undefined) gave a z-score of -0.356.
Turning to `CSc1nc(N2CCOCC2)c2c(c1C#N)CCCCC2`, the z-score came out at -0.315.
In turn, `O=C(CSc1ccc2ccccc2c1)NCc1cccs1` returned a z-score of 0.0417.
To `CCC(=O)Nc1cc2nn(-c3ccccc3)nc2cc1Cl` belongs 0.0874; to `c1ccc(OCCCN2CCCC2)cc1`, 0.00842.
To `O=C(NNc1nc2ccccc2nc1C(F)(F)F)c1ccccc1` belongs 2.44; to `CCn1cc(S(=O)(=O)CC(=O)Nc2cc(C)ccc2C)c2ccccc21`, 2.61; to `Cc1ccccc1OCC(O)Cn1nnc2ccccc21` (centres undefined), -0.244.
As for `CNC(=O)C1=C(C)Nc2nc3ccccc3n2C1c1cccc(OC)c1` (centres undefined), the z-score was -0.775.
Then `C/C(=N\NC(=S)NC(C)C)c1ccc(Cl)s1`, with 5.46 (active).
As for `Cc1ccc(S(=O)(=O)NC(Cc2c[nH]c3ccccc23)C(=O)O)cc1` (centres undefined), the z-score came out at -0.0187.
Then `Cc1ccc(NC(=O)N2C(=O)C3(OCCO3)c3ccccc32)cc1`, with -0.237; and `Cc1ccc(OCC(=O)N2N=C(c3cccnc3)CC2(O)C(F)(F)F)cc1C` (centres undefined), with -0.105.
In turn, `Nc1nc2n(n1)C(c1ccco1)CC(c1ccc(Cl)c(Cl)c1)N2` (centres undefined) gave a z-score of 2.38.
`CC1CCCN(C(=O)CN2CCN(C(=O)c3ccco3)CC2)C1` (centres undefined) returned a z-score of 0.124.
To `C=CCc1ccccc1OCC(O)CN(CC)CC` (centres undefined) belongs 0.0462.
To `COc1ccc(OC)c(C2C(C(=O)O)c3ccccc3C(=O)N2C)c1` (centres undefined) belongs 0.356.
Then `Cc1ccc(C)c(OCC(=O)Nc2nc3ccc([N+](=O)[O-])cc3s2)c1C`, with 2.46.
`COc1ccccc1N1CCN(S(=O)(=O)c2cccc3nsnc23)CC1` came in with a z-score of -0.393.
For the compound `Cc1cccc(C)c1NC(=O)C(NC(=O)c1ccccn1)c1ccc([N+](=O)[O-])cc1` (centres undefined), the z-score was found to be 2.97.
As to `COc1cccc(-n2c(SCC(=O)NCCC3=CCCCC3)nc3n[nH]c(C)c3c2=N)c1`, the z-score is 8.62 (active).
Then `COc1cccc(N2CCN(c3c4c(nc5ncnn35)CCC4)CC2)c1`, with 5.19 (active); and `COc1cccc(-c2nnc(Nc3nc4c(F)cccc4s3)o2)c1`, with 17.4 (active); and `CC(=O)Oc1ccc(-c2cccc(C(=O)O)c2)cc1`, with -0.607.
To `CN(C)C(=O)c1snnc1-c1ccccc1` belongs -0.386; to `O=C(CSc1cccc2cccnc12)OCC(=O)c1ccccc1`, 0.45.
To `CCCn1c2c(c(O)c(C(=O)NCCCN(CC)CC)c1=O)CCCC2` belongs 0.585.
Compound `Cc1cccc(-n2c(-c3csc(C)c3C)n[nH]c2=S)c1` had a z-score of 0.00757.
Then `OC(CCN1CCOCC1)(c1ccc(Cl)cc1)C1CCCCC1` (centres undefined), with -0.807.
As to `O=C(Nc1cccc(Oc2ccc3c(c2)C(=O)NC3=O)c1)c1cccs1`, the z-score was 0.83.
To `CCCCNC(=S)N/N=C/c1ccc(C)s1` belongs 1.81; to `COc1ccc(OC)c(NC(=O)C(Sc2ccccc2)c2ccccc2)c1` (centres undefined), 0.629.
To `O=c1oc(-c2ccc(Br)o2)nc2ccccc12` belongs 5.63 (active).
Then `COCCNC(=O)/C(C#N)=C/c1ccc(-c2ccc(S(=O)(=O)N3CCOCC3)cc2)o1`, with -0.137; and `CN(C)C(=O)CN(c1ccc(F)c(Cl)c1)S(C)(=O)=O`, with 0.00105; and `CCOC(=O)C1=C(C)N(C)C(=O)NC1c1ccc(C)s1` (centres undefined), with -0.0391.
As to `Cc1c(NC(=O)C(=O)/C=C(\O)c2ccc(Cl)cc2)c(=O)n(-c2ccccc2)n1C`, the z-score is 2.16.
As to `N#C/C(=C\c1ccc(N2CCCC2)c([N+](=O)[O-])c1)c1nc2ccccc2[nH]1`, the z-score is 0.221.
To `Cc1ccc2oc(-c3cccc(NC(=S)NC(=O)/C=C/c4ccco4)c3)nc2c1` belongs -0.494; to `COc1ccc2nc(SCC(=O)Nc3ccc4c(c3)CCC4)[nH]c2c1`, 0.226.
To `COc1ccc(-c2nc(C)ncc2-c2csc(C)n2)c(O)c1` belongs -0.348; to `CCOC(=O)c1c(NC(=S)Nc2ccc(C)cc2)sc2c1CCC2`, -0.0357.
Then `O=C(CN1CCOCC1)Nc1ccc(Oc2ccc(NC(=O)CN3CCOCC3)cc2)cc1`, with -0.278.
With `O=C(N/N=C/C=C/c1ccccc1)c1cccc(Br)c1`, the z-score is 0.831.
To `CCCc1[nH]nc2c1C(c1ccc(OCCN3CCOCC3)c(OCC)c1)C(C#N)=C(N)O2` (centres undefined) belongs -0.892; to `Clc1ccc(C(c2nnnn2C2CCCC2)N2CCSCC2)cc1` (centres undefined), -0.998.
Then `COc1ccc(-c2nnc(NC(=O)C(C)C)o2)cc1`, with 2.14.
Then `CC(C)C(=O)Nc1ccc(-c2csc(-c3ccccc3)n2)cc1`, with -0.165; and `O=C(NCc1cccs1)c1ccccc1C(=O)NCc1cccs1`, with -0.214.
In turn, `Cn1c(-c2sc3cc(C(F)(F)F)cnc3c2-c2ccccc2)n[nH]c1=S` displayed a z-score of 1.26.
Take `C/C(=N\NC(=O)c1ccncc1)C12CC3CC(CC(C3)C1)C2`: the z-score was -0.319.
Then `CCCOc1c(OC)cc(Cl)cc1C1NC(=O)NC(C)=C1C(=O)NCc1ccccc1` (centres undefined), with -0.431; and `Cc1ccc(S(=O)(=O)N2CCN(S(=O)(=O)c3ccc(C)cc3)C2)cc1`, with -0.481.
In turn, `O=c1c2cc(N3CCOCC3)ccc2[nH]c(=S)n1CCCN1CCCC1` came in with a z-score of -0.171.
Then `CCOC(=O)Cc1csc(NC(=S)NC(=O)c2cccc([N+](=O)[O-])c2)n1`, with 0.802.
Regarding `CCOc1ccc(C2=NNC(c3cccs3)=Nc3ccc(OC)cc32)cc1`, the z-score was 3.11 (active).
To `COc1ccccc1C(=O)NC(=S)Nc1ccc(NC(=O)c2cccs2)cc1` belongs 0.853; to `O=C(CSc1nnnn1-c1cccnc1)Nc1ccc(OCc2ccccc2)cc1`, -0.183.
To `COc1ccc(OC)c(Nc2ccc(Nc3cc(OC)ccc3OC)nn2)c1` belongs -0.125; to `COc1ccc(C(=O)NC(=S)N2CCCCC2)cc1[N+](=O)[O-]`, 1.25.
Then `CN(Cc1ccc(-n2cccn2)cc1)C(=O)c1cnn2c1NC(c1ccco1)CC2C(F)(F)F` (centres undefined), with -0.35; and `CCOC(=O)c1ccc(NC(=O)C2=C(C)Nc3nc(CCCO)nn3C2c2cccc(C)c2)cc1` (centres undefined), with 0.0656; and `Cc1c(NC(=O)CSc2ccccc2C(=O)Nc2cccnc2)c(=O)n(-c2ccccc2)n1C`, with 2.06.
As for `Cc1cc(CC(C)C)n(-c2nc3ccccc3c(=O)n2OCC(N)=O)n1`, the z-score is 3.83 (active).
To `CCOC(=O)c1c(-c2ccccc2)csc1NC(=O)CCN1C(=O)c2ccccc2C1=O` belongs -0.51; to `Cc1ccc(Nc2c([N+](=O)[O-])cc(C(=O)N3CC(=O)Nc4ccccc43)cc2[N+](=O)[O-])c(C)c1`, -0.162.
Then `CC(=O)Nc1ccc(S(=O)(=O)Nc2nc3ccccc3nc2Nc2ccc(S(N)(=O)=O)cc2)cc1`, with -0.462.
Consider `NNC(=O)C=C1CCN(c2ncc(C(F)(F)F)cc2Cl)CC1`, for which the z-score stood at 0.00385.
In turn, `COc1ccc(-c2cc(-c3ccccc3)c(C#N)c(SCC(=O)Nc3ncc(C)s3)n2)cc1` displayed a z-score of -0.161.
Then `CCN(CC)c1nc2ccccc2c(N)c1-c1ccccc1`, with 0.0637; and `CC(=O)Nc1ccc(S(=O)(=O)Nc2nnc(C(C)(C)C)s2)cc1`, with 0.307; and `CCCSc1nnc(Nc2ccccc2C)s1`, with 4.96 (active).
